# Source: PubChem BioAssay AID504834 (National Center for Advancing Translational Sciences (NCATS), 2011)
# The whole screen tested about 320,000 compounds, of which about 22,000 (6.9%) were called active. About 27% were inconclusive and are not listed. Calls follow the shape of the dose curve; as a rule, active = well fitted inhibition curve with a large enough effect; inconclusive = small, poorly fitted or top-dose-only effect, or another doubt; inactive = no such curve, though single readings can be large or run the other way. The sample as a whole holds a higher share of actives than the screen did.
# Assay: Primary qHTS for delayed death inhibitors of the malarial parasite plastid, 96 hour incubation
# Conditions: P. falciparum luciferase reporter growth; series mostly up to 28.7 µM; activity change, negative = inhibition: at the top concentration
# In short: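 Plates of compound plus infected erythrocytes (2% hematocrit, 0.05% parasitemia final) incubate 96 hours, 37 C, 5% CO2. Detection reagent added; reduced luminescence from the parasites' luciferase reporter flags inhibition.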
# % is scaled to controls: 0 for no effect and ±100 for the full control effect; potency is read from the fitted curve at half-maximal effect.
Compound,"activity change, negative = inhibition",Potency
O=C(NCCN1CCOCC1)c1cc(Sc2cccc(Cl)c2)nc2ccccc12,,5.22 µM (active)
CCN(CC)S(=O)(=O)c1ccc(N2CCOCC2)c(NC(=O)C2CSC3(C)CCC(=O)N23)c1 (centres undefined),,10.4 µM (active)
c1cnc(N2CCN(c3ccc4ccccc4n3)CC2)nc1,264% (inactive),
COC(=O)N/N=C/c1ccc(/C=N/NC(=O)OC)cc1,43% (inactive),
CC(=O)Nc1ccc(C(=O)/C=C/c2ccc[nH]2)cc1,80.9% (inactive),
Cc1cc(Cl)c2oc(C(=O)N(C)C(C)c3ccccn3)c(C)c2c1 (centres undefined),-22.1% (inactive),
CCOc1ccc(/C=N/NC(=O)C(C)Sc2ccccn2)cc1OCC (centres undefined),12.6% (inactive),
O=C(NCc1ccccc1)c1ccc(CNc2c(N3CCCC3)c(=O)c2=O)cc1,-10.6% (inactive),
CCOC(=O)c1ccc(N2C(=O)CC(N(C)Cc3ccccc3)C2=O)cc1 (centres undefined),,1.47 µM (active)
O=C(NNC(=O)C(O)c1ccccc1)NC1CCCCC1 (centres undefined),56.9% (inactive),
CC(C)[C@@H](C(=O)O)N(Cc1cccc(CN([C@H](C(=O)O)C(C)C)S(C)(=O)=O)c1)S(C)(=O)=O,-22.1% (inactive),
Cn1c(O)c(C=NCCN2CCNCC2)c(=O)n(C)c1=O,,9.28 µM (active)
Cc1cccc(NC(=O)c2ccc3ccccc3n2)n1,32% (inactive),
CNCC(O)c1ccc(O)c(O)c1 (centres undefined),3% (inactive),
Cc1ccc(Cl)cc1NC(=S)N(CCN(C)C)Cc1cccs1,42.5% (inactive),
COCCN(C(=O)CSCc1ccc(C)cc1)c1c(N)n(CC(C)C)c(=O)[nH]c1=O,-15.3% (inactive),
COc1ccc(N=Nc2c(-c3ccc(OC)cc3)[nH]oc2=O)cc1,12.5% (inactive),
Cc1ccccc1CCN(CC(=O)NC1CCCCC1)C(=O)c1csnn1,,11.7 µM (active)
O=C(CCCN=C1NS(=O)(=O)c2ccccc21)OCC(=O)c1ccc(F)c(F)c1,63.8% (inactive),
CC(=O)Oc1cc2c(C(=O)NCCN3CCOCC3)c(C)oc2c2ccccc12,15.9% (inactive),
COc1ccc(S(=O)(=O)NNC(=O)Nc2ccc(C)cc2)c(OC)c1,16.2% (inactive),
COc1ccc(N(CC(=O)NCCSCc2cccc(Cl)c2)S(C)(=O)=O)cc1,42.4% (inactive),
O=C(Nc1cccnc1)c1cccc(S(=O)(=O)N2CCCC2)c1,22.3% (inactive),
O=C(NNC(=O)c1ccccc1[N+](=O)[O-])Nc1ccccc1C(F)(F)F,,11.7 µM (active)
O=C(c1cnc(Cl)c(Cl)c1)N1CCN(S(=O)(=O)c2ccc(F)cc2)CC1,10% (inactive),
O=C(CN1CCCCC1)Nc1ccccc1C(=O)NC1CC1,11.1% (inactive),
Cc1cccc(OCC(=O)Nc2ccccc2F)c1,24.5% (inactive),

Compound,"activity change, negative = inhibition",Potency
O=S(=O)(NC(=S)Nc1ccccc1)c1ccc(F)cc1,25.1% (inactive),
CN(C(=O)CN1C(=O)S/C(=C\c2ccccc2F)C1=O)C1CCS(=O)(=O)C1 (centres undefined),6.95% (inactive),
CC(Oc1ccc(F)cc1)C(=O)N1CCN(c2ncccn2)CC1 (centres undefined),7.12% (inactive),
Cc1c(C)c2ccc(OCC(=O)N3CCC(C(=O)O)CC3)c(C)c2oc1=O,3.28% (inactive),
Cc1ccc2nc(COc3ccc(N(C)S(=O)(=O)c4ccccc4)cc3)cc(=O)n2c1,,10.4 µM (active)
CSc1ccccc1NC(=O)c1cc(C2CC2)on1,,7.38 µM (active)
Cc1ccc(-c2csc(-c3cc(C)on3)n2)cc1,82.6% (inactive),
CN(Cc1ccc(F)cc1)C(=O)COc1ccc2ccccc2c1,20.5% (inactive),
COc1ccc(CCNS(=O)(=O)c2cccc([N+](=O)[O-])c2)cc1,2.6% (inactive),
CCOC(=O)c1ccc(N2C(=O)CC(N3CCN(C(=O)c4ccccc4)CC3)C2=O)cc1 (centres undefined),25.2% (inactive),
CCCOc1ccc(C2NC(=O)NC(c3ccccc3)=C2C(C)=O)cc1OCC (centres undefined),,4.65 µM (active)
COc1cccc(/C=N/NC(=O)c2[nH]nc3c2CCc2ccccc2-3)c1O,11.3% (inactive),
CC(C)NC(=O)COCc1cc(-c2ccc3c(c2)OCO3)on1,-15.2% (inactive),
O=CN1CCN(C(=O)c2ccc(Br)o2)CC1,-8.76% (inactive),
COc1ccccc1OCC(=O)OCc1cc(-c2ccco2)on1,30.4% (inactive),
COc1ccc(/C=N\NC(=O)c2sc(N)nc2C)cc1OC,42.8% (inactive),
NS(=O)(=O)c1cccc(NC(=O)CSc2nc3ccccc3n2-c2ccccc2)c1,-21% (inactive),
Cc1ccsc1-c1cc(C(=O)O)c2c(ccc3ccccc32)n1,42.5% (inactive),
CCOc1ccc(C(=O)CCN2CCOCC2)cc1,-16.3% (inactive),
Cc1ccc(NC(=S)N(CCN(C)C)Cc2cccs2)cc1C,14.5% (inactive),
Cc1cc(C)n(S(=O)(=O)c2cccc([N+](=O)[O-])c2)n1,-17.8% (inactive),
O=C(NCc1ccco1)C(c1ccncc1)N(C(=O)Cn1nnc2ccccc21)c1ccccc1 (centres undefined),-0.183% (inactive),
CCN(CC)S(=O)(=O)c1ccc2[nH]c(=O)cc(C(=O)N(C)C3CCS(=O)(=O)C3)c2c1 (centres undefined),-24.5% (inactive),
C=CCN1C2CCCC1CC(NC(=S)Nc1cccc(OC)c1)C2 (centres undefined),22.2% (inactive),
O=C(CN1CCC(NC(=O)C2CC2)CC1)Nc1ccccc1[N+](=O)[O-],,0.738 µM (active)
c1ccc(C2CCC(N3CCC(N4CCCCC4)CC3)CC2)cc1 (centres undefined),,2.62 µM (active)
O=C(COc1ccccc1)Nc1nonc1NC(=O)COc1ccccc1,-1.51% (inactive),
